One may read the inhibition as the relative decrease from the control value, in per cent.

Structures are written as SMILES. Values joined by “and” are separate entries in the source; they are usually repeats but may differ in a detail not shown here. Equal entries are not always repeated. Active and inactive are the calls of the source. Cut-off read from the data, not from the text of the source, unless noted: active = inhibition above about 80%; inactive = the rest.

The source of these data is PubChem BioAssay.

One assay in a line: LFS_MB_2R medulloblastoma cell growth inhibition, synergistic combos for chromothripsis tumors, cisplatin combos (AID 1671457).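 Note: cells exposed to compound for four days before readout.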 The conditions noted are these: LFS_MB_2R medulloblastoma cells, measured here: combination with cisplatin, at 5 µM, stronger effect = higher value.
In the case of `CC(=O)OCC(CCn1cnc2cnc(N)nc21)COC(C)=O`, the inhibition was -72.7%.
In the case of `S=c1nc[nH]c2nc[nH]c12`, the inhibition is -9.32% and -12.4% and -4.44%.
Still for that read-out and setting: then `COc1c(N2CCNC(C)C2)c(F)cc2c(=O)c(C(=O)O)cn(C3CC3)c12` (stereo unspecified), with -5.47% and -26.4%; and `CC1COc2c(N3CCN(C)CC3)c(F)cc3c(=O)c(C(=O)O)cn1c23` (stereo unspecified), with -88.9% and 5.83% and 8.15%; and `O=C1c2c(O)ccc(O)c2C(=O)c2c(NCCNCCO)ccc(NCCNCCO)c21`, with 92.5%.
Same read-out and setting: the result for `CS(=O)(=O)OCCCCOS(C)(=O)=O` reads -4.43% and 9.74%; that for `O=C(O)CCCc1ccccc1`, -56.2%.

A short description of a further assay: MDA-MB-436 breast carcinoma cell growth inhibition, synergistic combos for chromothripsis tumors, BGB or cisplatin combos (AID 1671458; call rule not given here;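 note: cells exposed for 96 hours; 0% = vehicle DMSO and 100% = killing by high DMSO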). The conditions noted are these: MDA-MB-436 breast carcinoma growth inhibition, drug combinations; at 0.5 µM; stronger effect = higher value.
For `CC(=O)OCC(CCn1cnc2cnc(N)nc21)COC(C)=O`, the inhibition is -18.3% (inactive).
In the case of `S=c1nc[nH]c2nc[nH]c12`, the inhibition was -2.57% (inactive) and -1.27% (inactive) and 12.1% (inactive).
As for `COc1c(N2CCNC(C)C2)c(F)cc2c(=O)c(C(=O)O)cn(C3CC3)c12` (stereo unspecified), the inhibition was -1.19% (inactive) and -2.62% (inactive).
Regarding `CC1COc2c(N3CCN(C)CC3)c(F)cc3c(=O)c(C(=O)O)cn1c23` (stereo unspecified), the inhibition was -34.5% (inactive) and -6.74% (inactive) and -3.04% (inactive).
On to `O=C1c2c(O)ccc(O)c2C(=O)c2c(NCCNCCO)ccc(NCCNCCO)c21`, for which the inhibition was 53.4% (inactive).
On to `CS(=O)(=O)OCCCCOS(C)(=O)=O`, for which the inhibition was -11.8% (inactive) and -10.9% (inactive).
Regarding `O=C(O)CCCc1ccccc1`, the inhibition is -11.5% (inactive).

Still in this assay, the particulars now being: MDA-MB-436 breast carcinoma growth inhibition, drug combinations; measured here: BGB combination; at 0.5 µM; stronger effect = higher value.
Consider `CC(=O)OCC(CCn1cnc2cnc(N)nc21)COC(C)=O`, for which the inhibition is -5.73%.
In the case of `S=c1nc[nH]c2nc[nH]c12`, the inhibition was -26.2% and -7.09% and 10.3%.
In the case of `COc1c(N2CCNC(C)C2)c(F)cc2c(=O)c(C(=O)O)cn(C3CC3)c12` (stereo unspecified), the inhibition is 3.75% and -2.36%.
On the same count and under the same terms, then `CC1COc2c(N3CCN(C)CC3)c(F)cc3c(=O)c(C(=O)O)cn1c23` (stereo unspecified), with -25.6% and -3.95% and -7.27%; and `O=C1c2c(O)ccc(O)c2C(=O)c2c(NCCNCCO)ccc(NCCNCCO)c21`, with 42.1%; and `CS(=O)(=O)OCCCCOS(C)(=O)=O`, with -20.7% and -8.16%.
The same measure, in the same setting: then `O=C(O)CCCc1ccccc1`, with -6.89%.

Staying with this assay, now noted: MDA-MB-436 breast carcinoma growth inhibition, drug combinations; measured here: BGB combination; at 5 µM; stronger effect = higher value.
On to `CC(=O)OCC(CCn1cnc2cnc(N)nc21)COC(C)=O`, for which the inhibition was -13.3%.
With `S=c1nc[nH]c2nc[nH]c12`, the inhibition is 19.5% and 16% and 25.5%.
`COc1c(N2CCNC(C)C2)c(F)cc2c(=O)c(C(=O)O)cn(C3CC3)c12` (stereo unspecified): the inhibition is -2.62% and -0.158%.
As to `CC1COc2c(N3CCN(C)CC3)c(F)cc3c(=O)c(C(=O)O)cn1c23` (stereo unspecified), the inhibition was -17.4% and 1.21% and -4.78%.
The same measure, in the same setting: the result for `O=C1c2c(O)ccc(O)c2C(=O)c2c(NCCNCCO)ccc(NCCNCCO)c21` reads 93.8%.
On the same count and under the same terms, then `CS(=O)(=O)OCCCCOS(C)(=O)=O`, with 10.5% and 6.58%.
Same read-out and setting: the result for `O=C(O)CCCc1ccccc1` reads -6.08%.

The assay is the same for the next values; noted with them: MDA-MB-436 breast carcinoma growth inhibition, drug combinations; measured here: cisplatin combination; at 0.5 µM; stronger effect = higher value.
On to `CC(=O)OCC(CCn1cnc2cnc(N)nc21)COC(C)=O`, for which the inhibition is -45.7%.
Same read-out and setting: then `S=c1nc[nH]c2nc[nH]c12`, with -2.23% and -7.71% and 3.05%; and `COc1c(N2CCNC(C)C2)c(F)cc2c(=O)c(C(=O)O)cn(C3CC3)c12` (stereo unspecified), with -6.86% and -4.47%; and `CC1COc2c(N3CCN(C)CC3)c(F)cc3c(=O)c(C(=O)O)cn1c23` (stereo unspecified), with -57.3% and -9.51% and 4.2%.
On the same count and under the same terms, then `O=C1c2c(O)ccc(O)c2C(=O)c2c(NCCNCCO)ccc(NCCNCCO)c21`, with 45.8%; and `CS(=O)(=O)OCCCCOS(C)(=O)=O`, with -15.8% and -27%; and `O=C(O)CCCc1ccccc1`, with -24.1%.

Staying with this assay, now noted: MDA-MB-436 breast carcinoma growth inhibition, drug combinations; measured here: cisplatin combination; at 5 µM; stronger effect = higher value.
Consider `CC(=O)OCC(CCn1cnc2cnc(N)nc21)COC(C)=O`, for which the inhibition is -24.3%.
For `S=c1nc[nH]c2nc[nH]c12`, the inhibition was 44.5% and 28.1% and 46.1%.
As for `COc1c(N2CCNC(C)C2)c(F)cc2c(=O)c(C(=O)O)cn(C3CC3)c12` (stereo unspecified), the inhibition is -18.4% and -9.12%.
For the compound `CC1COc2c(N3CCN(C)CC3)c(F)cc3c(=O)c(C(=O)O)cn1c23` (stereo unspecified), the inhibition was -35.2% and 8.53% and -3.87%.
For the compound `O=C1c2c(O)ccc(O)c2C(=O)c2c(NCCNCCO)ccc(NCCNCCO)c21`, the inhibition worked out at 95.6%.
In the case of `CS(=O)(=O)OCCCCOS(C)(=O)=O`, the inhibition was -17.4% and 2.99%.
With `O=C(O)CCCc1ccccc1`, the inhibition was -11.2%.

Another assay can be described thus: UWB1.289_BRCA1 ovarian cancer growth, cell-based, BGB or cisplatin combinations (AID 1671459). To be noted: UWB1.289 BRCA1 ovarian carcinoma, drug combinations, BGB combination, concentration series, at 5 µM, stronger effect = higher value.
As to `CC(=O)OCC(CCn1cnc2cnc(N)nc21)COC(C)=O`, the inhibition is -1.67%.
For the compound `S=c1nc[nH]c2nc[nH]c12`, the inhibition was 95.7% and 91.5% and 93.1%.
On the same count and under the same terms, then `COc1c(N2CCNC(C)C2)c(F)cc2c(=O)c(C(=O)O)cn(C3CC3)c12` (stereo unspecified), with -10.3% and 3.45%; and `CC1COc2c(N3CCN(C)CC3)c(F)cc3c(=O)c(C(=O)O)cn1c23` (stereo unspecified), with -49.7% and -1.75% and -2.9%; and `O=C1c2c(O)ccc(O)c2C(=O)c2c(NCCNCCO)ccc(NCCNCCO)c21`, with 105%.
Same read-out and setting: then `CS(=O)(=O)OCCCCOS(C)(=O)=O`, with 12% and 6.21%; and `O=C(O)CCCc1ccccc1`, with 3.17%.

The assay is the same for the next values; noted with them: UWB1.289 BRCA1 ovarian carcinoma, drug combinations, at 0.5 µM, stronger effect = higher value.
`CC(=O)OCC(CCn1cnc2cnc(N)nc21)COC(C)=O`: the inhibition is -3.29% (inactive).
Same read-out and setting: then `S=c1nc[nH]c2nc[nH]c12`, with 63.6% (inactive) and 53.4% (inactive) and 47.8% (inactive).
On the same count and under the same terms, then `COc1c(N2CCNC(C)C2)c(F)cc2c(=O)c(C(=O)O)cn(C3CC3)c12` (stereo unspecified), with -4.22% (inactive) and 5.59% (inactive).
Same read-out and setting: the result for `CC1COc2c(N3CCN(C)CC3)c(F)cc3c(=O)c(C(=O)O)cn1c23` (stereo unspecified) reads -9.08% (inactive) and -0.86% (inactive) and 1.25% (inactive); that for `O=C1c2c(O)ccc(O)c2C(=O)c2c(NCCNCCO)ccc(NCCNCCO)c21`, 63.4% (inactive).
On to `CS(=O)(=O)OCCCCOS(C)(=O)=O`, for which the inhibition is 5.87% (inactive) and 9.31% (inactive).
Take `O=C(O)CCCc1ccccc1`: the inhibition was -1.28% (inactive).
